Common to all, as to experiment: DAPPL (digital affinity profiling via proximity ligation, sequencing); 10 mM Tris-HCl pH 7.5, 50 mM NaCl, 1 mM DTT, 4% glycerol, room temperature, 30 min; GST-TFs on glutathione beads, 16-mer random dsDNA library, 0.1% formaldehyde crosslink after washing; high values mean tight binding
Holding throughout (settings): protein: recombinant; tags: N-terminal GST; dsDNA, one strand shown

The target in one assay is T1, FLI1 (Homo sapiens, UniProt Q01543 1-452).
T1 sequence: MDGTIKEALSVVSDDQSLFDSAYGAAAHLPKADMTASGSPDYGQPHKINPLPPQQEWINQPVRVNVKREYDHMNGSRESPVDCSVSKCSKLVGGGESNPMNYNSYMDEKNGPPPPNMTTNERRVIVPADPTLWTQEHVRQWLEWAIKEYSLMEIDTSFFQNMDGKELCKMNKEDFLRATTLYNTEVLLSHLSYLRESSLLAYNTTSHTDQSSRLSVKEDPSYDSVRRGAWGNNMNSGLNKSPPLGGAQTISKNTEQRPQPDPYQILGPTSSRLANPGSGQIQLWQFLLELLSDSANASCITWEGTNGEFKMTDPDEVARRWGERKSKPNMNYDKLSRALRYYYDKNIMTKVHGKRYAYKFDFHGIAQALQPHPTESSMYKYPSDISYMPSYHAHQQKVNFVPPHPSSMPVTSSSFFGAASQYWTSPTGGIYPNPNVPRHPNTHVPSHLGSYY
An outline of the steps:
(§1)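 Beads coated with glutathione captured GST-fused human transcription factors that had been expressed in yeast, and the factors were then given DNA barcodes and pooled with a tag-only sample. The pools were incubated with 200 nmole of a random double-stranded 16-mer DNA library in Tris/NaCl/DTT/glycerol buffer for 30 min at room temperature, washed, crosslinked with 0.1% formaldehyde and proximity-ligated with BsaI/T4 ligase at 37 °C for 1 h. PCR amplification and Illumina NextSeq500 sequencing came last. Binding signal is each hexamer's read frequency for a factor divided by its frequency for the tag-only sample.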

For the next assay, the target named is T2, ELK1 (Homo sapiens, UniProt P19419 1-428).
T2 sequence: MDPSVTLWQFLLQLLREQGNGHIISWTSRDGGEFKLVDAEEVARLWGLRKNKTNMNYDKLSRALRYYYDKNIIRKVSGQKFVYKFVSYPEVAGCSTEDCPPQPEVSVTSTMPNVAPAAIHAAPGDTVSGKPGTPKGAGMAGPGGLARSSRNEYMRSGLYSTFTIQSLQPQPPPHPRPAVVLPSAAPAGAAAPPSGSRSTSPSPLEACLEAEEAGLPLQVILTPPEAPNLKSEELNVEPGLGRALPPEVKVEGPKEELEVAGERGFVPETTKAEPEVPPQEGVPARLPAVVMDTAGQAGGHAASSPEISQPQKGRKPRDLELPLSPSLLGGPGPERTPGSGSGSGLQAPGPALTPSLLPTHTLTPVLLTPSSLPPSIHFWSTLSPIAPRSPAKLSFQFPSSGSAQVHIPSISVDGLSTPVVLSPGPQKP
Summed up: as §1

A further assay deals with T3, GABPA (Homo sapiens, UniProt Q06546 1-454).
T3 sequence: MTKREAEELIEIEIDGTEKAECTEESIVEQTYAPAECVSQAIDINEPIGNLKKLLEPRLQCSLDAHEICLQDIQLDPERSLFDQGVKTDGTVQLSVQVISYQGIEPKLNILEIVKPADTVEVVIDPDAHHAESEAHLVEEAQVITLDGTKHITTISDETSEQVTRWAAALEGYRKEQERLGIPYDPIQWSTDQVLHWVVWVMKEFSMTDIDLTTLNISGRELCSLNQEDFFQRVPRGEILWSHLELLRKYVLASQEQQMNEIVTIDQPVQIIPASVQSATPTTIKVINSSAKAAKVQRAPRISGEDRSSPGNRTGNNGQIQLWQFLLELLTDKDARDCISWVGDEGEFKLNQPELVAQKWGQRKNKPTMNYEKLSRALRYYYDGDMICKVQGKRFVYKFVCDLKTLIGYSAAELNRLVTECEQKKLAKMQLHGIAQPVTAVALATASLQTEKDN
An outline of the steps:
as §1

The target of a further assay is ELF1 (Homo sapiens, UniProt P32519 1-619). Summed up:
as §1

The target of the next assay is T4, EHF (Homo sapiens, UniProt Q9NZC4 1-300).
T4 sequence: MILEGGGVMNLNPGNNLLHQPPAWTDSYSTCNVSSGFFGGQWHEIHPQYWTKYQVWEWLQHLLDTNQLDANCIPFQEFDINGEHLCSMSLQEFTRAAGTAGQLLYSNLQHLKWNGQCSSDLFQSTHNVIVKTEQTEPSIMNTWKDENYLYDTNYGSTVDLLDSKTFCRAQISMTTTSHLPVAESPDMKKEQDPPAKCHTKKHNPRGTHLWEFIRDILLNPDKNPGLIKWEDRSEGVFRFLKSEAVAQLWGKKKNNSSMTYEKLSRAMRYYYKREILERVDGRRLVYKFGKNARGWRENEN
Summed up: as §1

For a further assay, the target named is SPI1 (Homo sapiens, UniProt P17947 1-270). An outline of the steps: as §1
The next assay addresses SPIB (Homo sapiens, UniProt Q01892 1-262). An outline of the steps: as §1
For the next assay, the target named is T5, ELK3 (Homo sapiens, UniProt P41970 1-407).
T5 sequence: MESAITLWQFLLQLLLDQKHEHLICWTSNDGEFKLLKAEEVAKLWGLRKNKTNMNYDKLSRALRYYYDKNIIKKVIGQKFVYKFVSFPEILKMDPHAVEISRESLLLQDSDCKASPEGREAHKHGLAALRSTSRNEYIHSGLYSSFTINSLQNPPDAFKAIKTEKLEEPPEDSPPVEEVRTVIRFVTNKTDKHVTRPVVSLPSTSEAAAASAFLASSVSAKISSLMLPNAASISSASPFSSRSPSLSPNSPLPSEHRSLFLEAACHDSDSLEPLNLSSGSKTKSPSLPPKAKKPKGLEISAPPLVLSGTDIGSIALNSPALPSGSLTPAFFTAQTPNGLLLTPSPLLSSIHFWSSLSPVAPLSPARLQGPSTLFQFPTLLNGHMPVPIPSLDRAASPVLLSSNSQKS
An outline of the steps:
as §1

In a further assay the target is T6, FEV (Homo sapiens, UniProt Q99581 1-238).
T6 sequence: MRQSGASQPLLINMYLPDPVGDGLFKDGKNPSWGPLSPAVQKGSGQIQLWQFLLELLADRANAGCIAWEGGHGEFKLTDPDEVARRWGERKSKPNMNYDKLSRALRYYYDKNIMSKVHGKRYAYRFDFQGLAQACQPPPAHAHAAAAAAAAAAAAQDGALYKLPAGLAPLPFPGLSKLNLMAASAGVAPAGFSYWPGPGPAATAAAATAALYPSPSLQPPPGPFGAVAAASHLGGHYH
Summed up: as §1

A further assay addresses ETV5 (Homo sapiens, UniProt P41161 1-510). An outline of the steps:
as §1

For the next assay, the target named is ELF4 (Homo sapiens, UniProt Q99607 1-663). Summed up:
as §1

Another assay addresses ETV1 (Homo sapiens, UniProt P50549 1-477). Summed up:
as §1

In another assay the target is T7, ERF (Homo sapiens, UniProt P50548 1-548).
T7 sequence: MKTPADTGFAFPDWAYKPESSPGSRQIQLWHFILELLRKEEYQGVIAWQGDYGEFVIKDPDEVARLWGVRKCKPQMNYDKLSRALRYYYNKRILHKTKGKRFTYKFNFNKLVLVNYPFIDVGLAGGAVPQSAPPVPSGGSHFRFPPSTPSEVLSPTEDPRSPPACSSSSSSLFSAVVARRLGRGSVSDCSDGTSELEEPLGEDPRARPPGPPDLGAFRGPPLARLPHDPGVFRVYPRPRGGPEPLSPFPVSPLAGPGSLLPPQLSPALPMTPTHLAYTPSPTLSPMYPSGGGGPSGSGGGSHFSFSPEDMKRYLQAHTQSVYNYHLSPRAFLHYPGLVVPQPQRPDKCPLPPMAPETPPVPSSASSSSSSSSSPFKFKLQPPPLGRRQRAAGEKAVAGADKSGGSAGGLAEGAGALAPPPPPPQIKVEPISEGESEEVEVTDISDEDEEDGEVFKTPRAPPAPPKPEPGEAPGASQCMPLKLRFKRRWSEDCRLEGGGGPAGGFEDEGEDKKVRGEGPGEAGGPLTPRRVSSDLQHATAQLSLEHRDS
Summed up:
as §1

Another assay concerns the target T8, ETV3L (Homo sapiens, UniProt Q6ZN32 1-361).
T8 sequence: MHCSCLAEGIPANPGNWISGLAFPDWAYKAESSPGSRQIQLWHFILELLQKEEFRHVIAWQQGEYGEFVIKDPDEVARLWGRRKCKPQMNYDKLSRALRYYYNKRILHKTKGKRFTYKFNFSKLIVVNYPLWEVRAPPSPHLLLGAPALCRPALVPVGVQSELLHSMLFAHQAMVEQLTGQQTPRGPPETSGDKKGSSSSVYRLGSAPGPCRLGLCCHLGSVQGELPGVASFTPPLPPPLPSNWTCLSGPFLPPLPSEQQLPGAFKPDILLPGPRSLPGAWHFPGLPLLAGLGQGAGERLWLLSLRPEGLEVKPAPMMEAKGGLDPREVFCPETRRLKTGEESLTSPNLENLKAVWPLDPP
An outline of the steps: as §1

The next assay has as its target T9, ETS2 (Homo sapiens, UniProt P15036 1-469).
T9 sequence: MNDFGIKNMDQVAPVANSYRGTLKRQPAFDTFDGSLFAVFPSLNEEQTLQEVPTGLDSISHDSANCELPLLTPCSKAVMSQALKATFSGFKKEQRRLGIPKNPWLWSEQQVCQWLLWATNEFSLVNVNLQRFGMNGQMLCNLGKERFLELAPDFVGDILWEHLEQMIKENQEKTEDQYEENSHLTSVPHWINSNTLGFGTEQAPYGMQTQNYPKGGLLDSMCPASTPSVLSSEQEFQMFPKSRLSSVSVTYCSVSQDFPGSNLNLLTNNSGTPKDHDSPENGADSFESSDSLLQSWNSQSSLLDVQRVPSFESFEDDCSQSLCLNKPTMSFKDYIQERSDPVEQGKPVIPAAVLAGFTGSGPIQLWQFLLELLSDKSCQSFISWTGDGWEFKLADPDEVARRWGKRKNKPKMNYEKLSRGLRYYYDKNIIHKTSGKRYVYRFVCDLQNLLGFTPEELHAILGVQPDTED
An outline of the steps: as §1

The target in the next assay is T10, ELF5 (Homo sapiens, UniProt Q9UKW6-2 1-255).
T10 sequence: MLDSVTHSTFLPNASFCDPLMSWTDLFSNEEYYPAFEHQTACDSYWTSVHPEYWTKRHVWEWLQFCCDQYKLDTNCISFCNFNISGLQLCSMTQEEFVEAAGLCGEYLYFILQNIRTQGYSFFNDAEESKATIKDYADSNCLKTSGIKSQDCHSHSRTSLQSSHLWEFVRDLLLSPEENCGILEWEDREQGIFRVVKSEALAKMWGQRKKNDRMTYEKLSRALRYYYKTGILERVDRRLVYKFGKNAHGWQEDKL
An outline of the steps:
as §1

A further assay concerns the target T11, ETV3 (Homo sapiens, UniProt P41162-2 1-143).
T11 sequence: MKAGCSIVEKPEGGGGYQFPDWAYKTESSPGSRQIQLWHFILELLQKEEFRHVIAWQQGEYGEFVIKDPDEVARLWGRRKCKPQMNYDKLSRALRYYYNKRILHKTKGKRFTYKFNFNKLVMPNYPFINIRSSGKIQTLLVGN
Summed up:
as §1

The next assay concerns the target ETV6 (Homo sapiens, UniProt P41212 1-452). Summed up: as §1

Chain of ELF4 (Q99607 whole entry): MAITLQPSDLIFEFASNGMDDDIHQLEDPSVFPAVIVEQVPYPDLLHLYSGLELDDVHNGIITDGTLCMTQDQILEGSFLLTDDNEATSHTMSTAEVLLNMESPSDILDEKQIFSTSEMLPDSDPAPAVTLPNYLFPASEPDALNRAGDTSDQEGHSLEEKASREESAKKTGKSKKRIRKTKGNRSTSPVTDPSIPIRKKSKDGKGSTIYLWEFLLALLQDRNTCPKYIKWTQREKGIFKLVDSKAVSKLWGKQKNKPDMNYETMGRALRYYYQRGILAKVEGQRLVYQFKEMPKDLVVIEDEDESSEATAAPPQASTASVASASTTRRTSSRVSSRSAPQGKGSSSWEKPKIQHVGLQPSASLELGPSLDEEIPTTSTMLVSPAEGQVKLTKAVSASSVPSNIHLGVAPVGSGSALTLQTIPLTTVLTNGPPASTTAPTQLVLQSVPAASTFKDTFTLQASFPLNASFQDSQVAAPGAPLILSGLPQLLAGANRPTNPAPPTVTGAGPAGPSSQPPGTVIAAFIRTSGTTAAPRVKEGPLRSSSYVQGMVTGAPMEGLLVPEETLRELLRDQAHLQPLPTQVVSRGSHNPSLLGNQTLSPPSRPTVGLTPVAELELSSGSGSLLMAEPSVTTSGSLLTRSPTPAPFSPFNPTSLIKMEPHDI
Chain of SPIB (Q01892 whole entry): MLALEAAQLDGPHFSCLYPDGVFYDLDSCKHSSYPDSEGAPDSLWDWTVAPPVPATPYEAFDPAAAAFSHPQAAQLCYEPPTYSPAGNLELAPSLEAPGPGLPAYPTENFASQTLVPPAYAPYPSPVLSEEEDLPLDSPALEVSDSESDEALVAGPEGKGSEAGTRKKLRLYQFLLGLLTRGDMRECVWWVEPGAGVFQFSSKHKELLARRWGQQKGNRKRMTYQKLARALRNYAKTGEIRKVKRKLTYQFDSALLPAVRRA
Chain of ETV6 (P41212 whole entry): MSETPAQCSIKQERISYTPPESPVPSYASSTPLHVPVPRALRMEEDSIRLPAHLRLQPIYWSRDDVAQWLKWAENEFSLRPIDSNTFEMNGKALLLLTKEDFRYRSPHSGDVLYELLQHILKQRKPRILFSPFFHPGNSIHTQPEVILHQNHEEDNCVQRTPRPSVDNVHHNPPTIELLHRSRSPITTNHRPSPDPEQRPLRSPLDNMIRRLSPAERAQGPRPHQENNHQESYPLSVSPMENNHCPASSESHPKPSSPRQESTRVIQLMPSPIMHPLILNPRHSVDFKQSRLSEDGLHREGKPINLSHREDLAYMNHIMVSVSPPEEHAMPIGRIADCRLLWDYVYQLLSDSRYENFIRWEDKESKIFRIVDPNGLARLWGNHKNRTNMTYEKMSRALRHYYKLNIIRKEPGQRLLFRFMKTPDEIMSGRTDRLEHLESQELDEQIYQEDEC
Chain of ETV5 (P41161 whole entry): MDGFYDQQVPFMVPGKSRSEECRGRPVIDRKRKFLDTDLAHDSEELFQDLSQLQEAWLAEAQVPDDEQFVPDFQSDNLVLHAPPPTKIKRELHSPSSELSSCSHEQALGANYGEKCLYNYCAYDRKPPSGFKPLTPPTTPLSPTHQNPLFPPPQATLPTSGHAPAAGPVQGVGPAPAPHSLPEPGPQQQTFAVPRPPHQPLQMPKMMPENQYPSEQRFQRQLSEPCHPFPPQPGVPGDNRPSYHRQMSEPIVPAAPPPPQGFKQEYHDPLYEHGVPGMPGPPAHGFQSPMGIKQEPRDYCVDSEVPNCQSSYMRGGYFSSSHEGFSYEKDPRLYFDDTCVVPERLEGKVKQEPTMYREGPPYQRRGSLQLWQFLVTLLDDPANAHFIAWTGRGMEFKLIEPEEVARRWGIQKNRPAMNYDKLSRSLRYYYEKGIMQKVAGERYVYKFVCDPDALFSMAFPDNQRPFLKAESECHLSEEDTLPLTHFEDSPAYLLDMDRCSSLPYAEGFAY
Chain of ELF1 (P32519 whole entry): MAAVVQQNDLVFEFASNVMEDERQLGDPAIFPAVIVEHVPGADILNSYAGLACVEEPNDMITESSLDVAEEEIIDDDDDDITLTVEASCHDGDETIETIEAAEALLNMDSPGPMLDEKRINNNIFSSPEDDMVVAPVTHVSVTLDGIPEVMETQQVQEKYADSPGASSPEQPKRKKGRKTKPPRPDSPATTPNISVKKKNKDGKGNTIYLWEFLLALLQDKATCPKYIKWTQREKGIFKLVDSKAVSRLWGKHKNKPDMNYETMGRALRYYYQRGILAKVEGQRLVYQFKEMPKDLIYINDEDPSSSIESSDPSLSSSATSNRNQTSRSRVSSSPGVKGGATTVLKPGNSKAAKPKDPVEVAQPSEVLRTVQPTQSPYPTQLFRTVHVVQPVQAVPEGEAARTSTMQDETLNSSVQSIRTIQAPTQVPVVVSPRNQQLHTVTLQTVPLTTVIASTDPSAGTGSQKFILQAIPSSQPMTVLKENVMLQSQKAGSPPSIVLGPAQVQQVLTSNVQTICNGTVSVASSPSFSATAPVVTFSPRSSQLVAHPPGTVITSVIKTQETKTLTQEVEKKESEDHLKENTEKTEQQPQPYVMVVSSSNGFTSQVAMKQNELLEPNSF
Chain of ETV1 (P50549 whole entry): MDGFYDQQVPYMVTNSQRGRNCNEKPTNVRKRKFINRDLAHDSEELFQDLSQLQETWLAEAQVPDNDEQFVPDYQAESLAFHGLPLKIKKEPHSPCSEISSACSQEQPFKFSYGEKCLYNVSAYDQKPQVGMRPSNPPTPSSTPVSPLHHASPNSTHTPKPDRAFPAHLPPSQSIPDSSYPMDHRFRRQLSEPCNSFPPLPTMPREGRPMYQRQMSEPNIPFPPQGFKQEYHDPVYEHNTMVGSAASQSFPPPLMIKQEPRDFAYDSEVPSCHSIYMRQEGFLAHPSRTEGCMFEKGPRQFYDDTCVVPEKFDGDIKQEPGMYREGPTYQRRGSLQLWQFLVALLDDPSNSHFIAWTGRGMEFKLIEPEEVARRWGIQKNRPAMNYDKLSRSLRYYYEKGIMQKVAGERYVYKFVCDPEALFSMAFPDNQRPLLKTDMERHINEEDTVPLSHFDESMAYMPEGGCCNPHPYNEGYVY

On to TTGTCA, for which the binding signal in the assay with FLI1 is 1.1 fold enrichment (6-mer frequency, TF over GST control); with ELK1, 1.04 fold enrichment (6-mer frequency, TF over GST control); with GABPA, 1.08 fold enrichment (6-mer frequency, TF over GST control); with ELF1, 1.13 fold enrichment (6-mer frequency, TF over GST control); with EHF it was 1.11 fold enrichment (6-mer frequency, TF over GST control); with SPI1 it was 1.16 fold enrichment (6-mer frequency, TF over GST control). Further, the binding signal with SPIB was 1.21 fold enrichment (6-mer frequency, TF over GST control); with ELK3, 1.13 fold enrichment (6-mer frequency, TF over GST control); with FEV, 1.06 fold enrichment (6-mer frequency, TF over GST control); in the assay with ETV5 it was 1.05 fold enrichment (6-mer frequency, TF over GST control); in the assay with ELF4, 1.14 fold enrichment (6-mer frequency, TF over GST control); with ETV1, 1.15 fold enrichment (6-mer frequency, TF over GST control). In addition, the binding signal with ERF is 1.3 fold enrichment (6-mer frequency, TF over GST control); with ETV3L, 1.17 fold enrichment (6-mer frequency, TF over GST control); with ETS2, 1.11 fold enrichment (6-mer frequency, TF over GST control); with ELF5, 1.05 fold enrichment (6-mer frequency, TF over GST control); with ETV3, 1.16 fold enrichment (6-mer frequency, TF over GST control); in the assay with ETV6 it was 1.07 fold enrichment (6-mer frequency, TF over GST control).

The values are drawn from paper PMC7862700, “An all-to-all approach to the identification of sequence-specific readers for epigenetic DNA modifications on cytosine”.
